Experimental data published in PubChem BioAssay (NCI).
Compounds without any hit were thinned out: in the full panel of roughly 79,000, 15% have a hit. Active and inactive are the calls of the source. No stated cut-off is given here; in the data, active means growth inhibition above about 70%; inactive means the rest.

Test: NCI Yeast Anticancer Drug Screen. Data for the bub3 strain (AID 167)
Settings: S. cerevisiae bub3 mutant strain, at 50.0 µM, active compounds read high
Outline: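 Yeast carrying a defined mutation is treated with each compound, and growth is compared with that of vehicle-exposed cells to give inhibition.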

Row | Compound | growth inhibition
1 | Nc1cc(S(=O)(=O)O)cc2ccc(S(=O)(=O)O)cc12 | -5.65% (inactive)
2 | Cc1cc(=O)oc2c(C)c(O)ccc12 | -16.6% (inactive)
3 | O=C(OC(=O)c1cccnc1)c1cccnc1 | -2.85% (inactive)
4 | O=[N+]([O-])c1ccc(N=Nc2ccc(O)c3c(O)cc(S(=O)(=O)O)cc23)cc1S(=O)(=O)O | -11.4% (inactive)
5 | Cc1cccc2c(=O)[nH]c(=O)[nH]c12 | -4.4% (inactive)
6 | CC(C)N(C(=O)C12C3C4C5C3C1(C(=O)N(C(C)C)C(C)C)C5C42)C(C)C (stereo not given) | 19.9% (inactive)
7 | Nc1ccc(/C(=N\O)c2ccccc2)cc1 | -2.6% (inactive)
8 | Cc1ccc(C(C)C)cc1NC(=O)/C=C/c1ccccc1 | 23.9% (inactive)
9 | COc1ccc(OC)c(-c2cc(C(=O)O)c3cc4ccccc4cc3n2)c1 | -52.8% (inactive)
10 | CCC12CC3(C(=O)OC)OC1C(O)CN1CCc4c(n3c3cc(OC)ccc43)C12 (stereo not given) | -9.35% (inactive)
11 | Cc1cc(=O)oc2nc(-c3ccccc3)[nH]c(=O)c12 | -7.15% (inactive)
12 | CCOC(=O)Nc1ccc(S(=O)(=O)c2ccc(Nc3ccnc4cc(Cl)ccc34)cc2)cc1 | 5.45% (inactive)
13 | O=S(=O)(/C=C/c1ccc(Cl)cc1Cl)Cc1ccccc1CS(=O)(=O)/C=C/c1ccc(Cl)cc1Cl | 6.95% (inactive)
14 | Nc1nc(N)c(Nc2ccc(Cl)cc2)c(Cl)n1 | 40.9% (inactive)
15 | CCCCN(CCCC)C(=O)C(O)C(=O)N(CCCC)CCCC | -13.3% (inactive)
16 | CC(=O)Oc1nnc(OC(C)=O)c2cc(N)ccc12 | 9.9% (inactive)
17 | Nc1cc2c(cn1)[nH]c1ccccc12 | 5.6% (inactive)
18 | CCOC(=O)C1(C(=O)OCC)CCCCC1=O | -46.6% (inactive)
19 | COc1ccc(/C=N\N2CN(C(CC(N)=O)C(=O)O)C(O)(CCl)N=C2N)cc1OC (stereo not given) | 6.8% (inactive)
20 | Cc1ccc([Si](C)(C)c2ccccc2)cc1 | 9.7% (inactive)

Row | Compound | growth inhibition
21 | COC1CC(OC2C(C)OC(OC3C(C)OC(OC4C(C)OC(O[C@H]5CC[C@@]6(C)C(=CC[C@]7(O)[C@@H]6C[C@@H](OC(=O)/C=C/c6ccccc6)[C@@]6(C)[C@]7(O)CC[C@@]6(O)C(C)=O)C5)CC4OC)CC3OC)CC2OC)OC(C)C1O (stereo not given in full) | 7.15% (inactive)
22 | N#CC(C#N)=CNc1cccc(Cl)c1 | -1.05% (inactive)
23 | C#CCN(CC#C)C(=O)C(=O)c1c[nH]c2ccc(OC)cc12 | 52.4% (inactive)
24 | CCCCCCCCCCCCCCCC(=O)OCC(=O)O | 15.2% (inactive)
25 | Cc1cccc2c1-c1c(C)cccc1C(Cl)S(=O)(=O)C2 (stereo not given) | 6.85% (inactive)
26 | N#CC(C#N)=C(O)/C(=C/c1ccc(Cl)cc1Cl)NC(=O)c1ccccc1 | -13.3% (inactive)
27 | N#CC(CN1CCCCC1)c1ccccc1 (stereo not given) | -8.75% (inactive)
28 | O=C1CN(c2ccc(Cl)cc2)C(=O)CN1/N=C/c1ccc(O)c(O)c1 | -7.65% (inactive)
29 | CN1[C@@H]2C[C@@H](OC(=O)[C@H](CO)c3ccccc3)C[C@H]1[C@@H]1O[C@@H]12 | -10.3% (inactive)
30 | CC(=O)c1ccc(C(=O)O)cc1 | -4.3% (inactive)
31 | CC(C)Oc1c(O)c2c3c(oc(=O)n3C=CC2c2ccccc2)c1OC(C)C (stereo not given) | 85.5% (active)
32 | COC(=O)/C(=N\N)C(C(=O)C(=O)Nc1nc(=S)[nH][nH]1)c1nc2ccc([N+](=O)[O-])cc2[nH]c1=O (stereo not given) | 29% (inactive)
33 | CCC(C)C(NCc1ccccc1)C(=O)O (stereo not given) | -18.4% (inactive)
34 | CCCCON1C[C@H](OC(C)=O)C(OC(C)=O)[C@H](OC(C)=O)C1 (stereo not given in full) | 16.9% (inactive)
35 | CCNc1nc(C)nc2c1cnn2-c1ccc(C)cc1 | -21.8% (inactive)
36 | CC1OC(O[C@@H]2OC=C(C=O)[C@@]3(O)CC[C@H](C)[C@@H]23)C(O)C(O)C1O (stereo not given in full) | -6.1% (inactive)
37 | Nc1nc(=O)n(C2CCC(CO)O2)cc1F (stereo not given) | 10.5% (inactive)
38 | O=C(O)COc1cccc2ccccc12 | 1.75% (inactive)
39 | CCOC1CCC=CO1 (stereo not given) | -21.9% (inactive)
40 | O=C(Nc1ccccc1Br)c1ccc(F)cc1 | 14.8% (inactive)

Test: NCI Yeast Anticancer Drug Screen. Data for the mlh1 rad18 strain (AID 175)
Settings: S. cerevisiae mlh1 rad18 strain growth inhibition; at 50.0 µM; active compounds read high
Outline: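 Growth inhibition of the yeast strain was measured after compound exposure and expressed relative to vehicle-treated controls. The strain carries defined defects in DNA damage repair.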

Row | Compound | growth inhibition
41 | Nc1cc(S(=O)(=O)O)cc2ccc(S(=O)(=O)O)cc12 | 3.95% (inactive)
42 | Cc1cc(=O)oc2c(C)c(O)ccc12 | 16.4% (inactive)
43 | O=C(OC(=O)c1cccnc1)c1cccnc1 | 6.65% (inactive)
44 | O=[N+]([O-])c1ccc(N=Nc2ccc(O)c3c(O)cc(S(=O)(=O)O)cc23)cc1S(=O)(=O)O | 50.1% (inactive)
45 | Cc1cccc2c(=O)[nH]c(=O)[nH]c12 | -20.1% (inactive)
46 | CC(C)N(C(=O)C12C3C4C5C3C1(C(=O)N(C(C)C)C(C)C)C5C42)C(C)C (stereo not given) | 14.4% (inactive)
47 | Nc1ccc(/C(=N\O)c2ccccc2)cc1 | 10.1% (inactive)
48 | Cc1ccc(C(C)C)cc1NC(=O)/C=C/c1ccccc1 | 55% (inactive)
49 | COc1ccc(OC)c(-c2cc(C(=O)O)c3cc4ccccc4cc3n2)c1 | 17.2% (inactive)
50 | CCC12CC3(C(=O)OC)OC1C(O)CN1CCc4c(n3c3cc(OC)ccc43)C12 (stereo not given) | 1.5% (inactive)
51 | Cc1cc(=O)oc2nc(-c3ccccc3)[nH]c(=O)c12 | 18.3% (inactive)
52 | CCOC(=O)Nc1ccc(S(=O)(=O)c2ccc(Nc3ccnc4cc(Cl)ccc34)cc2)cc1 | 47.8% (inactive)
53 | O=S(=O)(/C=C/c1ccc(Cl)cc1Cl)Cc1ccccc1CS(=O)(=O)/C=C/c1ccc(Cl)cc1Cl | -9.15% (inactive)
54 | Nc1nc(N)c(Nc2ccc(Cl)cc2)c(Cl)n1 | 50.5% (inactive)
55 | CCCCN(CCCC)C(=O)C(O)C(=O)N(CCCC)CCCC | -3.8% (inactive)
56 | CC(=O)Oc1nnc(OC(C)=O)c2cc(N)ccc12 | 0.75% (inactive)
57 | Nc1cc2c(cn1)[nH]c1ccccc12 | -2.35% (inactive)
58 | CCOC(=O)C1(C(=O)OCC)CCCCC1=O | -1.1% (inactive)
59 | COc1ccc(/C=N\N2CN(C(CC(N)=O)C(=O)O)C(O)(CCl)N=C2N)cc1OC (stereo not given) | -0.1% (inactive)
60 | Cc1ccc([Si](C)(C)c2ccccc2)cc1 | 4.9% (inactive)

Row | Compound | growth inhibition
61 | COC1CC(OC2C(C)OC(OC3C(C)OC(OC4C(C)OC(O[C@H]5CC[C@@]6(C)C(=CC[C@]7(O)[C@@H]6C[C@@H](OC(=O)/C=C/c6ccccc6)[C@@]6(C)[C@]7(O)CC[C@@]6(O)C(C)=O)C5)CC4OC)CC3OC)CC2OC)OC(C)C1O (stereo not given in full) | -27.6% (inactive)
62 | N#CC(C#N)=CNc1cccc(Cl)c1 | 18.5% (inactive)
63 | C#CCN(CC#C)C(=O)C(=O)c1c[nH]c2ccc(OC)cc12 | 51% (inactive)
64 | CCCCCCCCCCCCCCCC(=O)OCC(=O)O | 1.3% (inactive)
65 | Cc1cccc2c1-c1c(C)cccc1C(Cl)S(=O)(=O)C2 (stereo not given) | -1.65% (inactive)
66 | N#CC(C#N)=C(O)/C(=C/c1ccc(Cl)cc1Cl)NC(=O)c1ccccc1 | 14.3% (inactive)
67 | N#CC(CN1CCCCC1)c1ccccc1 (stereo not given) | 0.8% (inactive)
68 | O=C1CN(c2ccc(Cl)cc2)C(=O)CN1/N=C/c1ccc(O)c(O)c1 | -4.95% (inactive)
69 | CN1[C@@H]2C[C@@H](OC(=O)[C@H](CO)c3ccccc3)C[C@H]1[C@@H]1O[C@@H]12 | 5.6% (inactive)
70 | CC(=O)c1ccc(C(=O)O)cc1 | 6.15% (inactive)
71 | CC(C)Oc1c(O)c2c3c(oc(=O)n3C=CC2c2ccccc2)c1OC(C)C (stereo not given) | 82.3% (active)
72 | COC(=O)/C(=N\N)C(C(=O)C(=O)Nc1nc(=S)[nH][nH]1)c1nc2ccc([N+](=O)[O-])cc2[nH]c1=O (stereo not given) | 22.6% (inactive)
73 | CCC(C)C(NCc1ccccc1)C(=O)O (stereo not given) | -8.25% (inactive)
74 | CCCCON1C[C@H](OC(C)=O)C(OC(C)=O)[C@H](OC(C)=O)C1 (stereo not given in full) | -24.6% (inactive)
75 | CCNc1nc(C)nc2c1cnn2-c1ccc(C)cc1 | 7.25% (inactive)
76 | CC1OC(O[C@@H]2OC=C(C=O)[C@@]3(O)CC[C@H](C)[C@@H]23)C(O)C(O)C1O (stereo not given in full) | -39.2% (inactive)
77 | Nc1nc(=O)n(C2CCC(CO)O2)cc1F (stereo not given) | 5.05% (inactive)
78 | O=C(O)COc1cccc2ccccc12 | 14.7% (inactive)
79 | CCOC1CCC=CO1 (stereo not given) | 39.6% (inactive)
80 | O=C(Nc1ccccc1Br)c1ccc(F)cc1 | 14.6% (inactive)
